From the supplement of paper PMC6555819

test system: VDR:RXRa (NR concentration 270 nM, RXRa partner concentration 90 nM); assay: PBM binding z-score (relative to random genomic background probes); higher = stronger binding; sequences stand for … in GC…GCGATTGACAGCGTAGAATGAAGG
Protocol: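 Protein-binding microarray (Agilent 4x180K custom design, double-stranded 60-nt probes: 5' GC cap, 34-nt variable region, 24-nt constant primer region; full probe sequence given). Purified or IVT nuclear receptor:RXRα heterodimers (3:1 NR:RXRα, mostly 270:90 nM) or homodimers were incubated for 1 h in PBS with 2% milk and no ligand, then detected with Alexa488 antibodies. Fluorescence from o1-orientation probes (~5 replicates averaged) was converted to z-scores against 500 random hg19 background probes. Variable regions are seed direct-repeat (DR0–DR5) sites, all their single-nucleotide variants and half-site ablations.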

In order of falling PBM binding z-score:
1. CAAACTGGGTCACAGAGGTCAAAGTCCGTGCGTA  7.58
2. TCCAGTTGGTCACGGAGGTCACACACGACGGGTA  5.75
3. CAAACTAGGTCACCGGCAGGTCAAAGTCCGCATG  5.36
4. TCATATAGGTCATACAGGTGAAAGTCGGCATCTA  5.01
5. CGTCCAAGGTCAGGAGGTCAGTGAAAGCGACGTG  4.66
6. TGTCAAAGTTCACAGGTAACGTAAGTATCCACAC  4.54
7. CATACTGGGCCATTCAGAGGTCATTGATCATATG  4.15
8. AGTCAAAGTTCACTAGGTAACGTCAGATTCAGCT  3.95
9. CCTTACGGGTCACGACGTTATAGCACGACGAGCG  3.73
10. ATCGAAAGGTCGTCAGGTGAGTATACAGAAAGGC  3.72
11. CCTACTGGGCTACGAAAGGTCATTGATTCAGTGA  3.71
12. TCTCGGAGGCCACGAAGGTCAGAGCTTTCCAGAG  3.69
13. AATACCGGGTCACTAGGCCAGAGTAGGTACGAAT  3.03
14. ATCGAAAGGTCGAAGGTGAGTATTCCCACCCGAA  2.58
15. AGACTGAGGTTATTAAGATCAGGGAATTGCGGTC  2.39
16. CAAACTAGGTCACCGGAAGCTCAAAGTCCGCATG  2.23
17. TCTCGGAGAACACGAAAGGTCAGAGCTCGACATC  2.22
18. TGAATGAGGTTAAAGATCATGGAACGTGGCGTCG  2.05
19. ATCTCTTGGTAACAAGTTCAGTGAAAGAGAGGAC  1.84
20. TCATGTAGATCAAAGGTTAAGAAAGCCGAAGCCT  1.66
21. GGAACGAGGGCATTCGAGATGATAGCATGGCGAT  1.45
22. ATATGTAGGTTACATCCGTGTCATTCAGGCTATG  1.4
23. CGAACGAGGGCATGAGTTGATAGCTAATGCCGAT  1.37
24. TCGAGTAGGTTAGTCGGGGCATGCAGCCAACATA  1.24
25. TCTTGTAGATAAAAGGTTAAGAAAGCCGAAGCCT  1.2
26. TCTATTAGTTGAAGGGCATCCGACGAGTCCGTTT  1.08
27. CCGACTGGGGCAGAAAGGTTACCGTACCATCCGG  0.919
28. TCAGACACGTGAAGGTAACTCAGGTACGCAGTCG  0.881
29. CCTGCTAGGTCAATGGTCAGGTAAAGCAGCTCGC  0.722
30. TCATATAGGTAAATGCTAGGAGAAAGTCCGATCT  0.71
31. CGAACTAGGTCAGAATAGGACAGTGAAGGATGAT  0.491
32. GCTGCTAGGTCAGGTTGGTCAGCTACCGGGTACG  0.397
33. ATCGAAAGGTGGAGGTGAGTATAGAGAAAGGGAA  0.346
34. TCGAGTAGATTAGGGGCATTCAGAATGGCGTCGA  0.295
35. CCGAGTAGGTTATGGGACATTCAGGCAACGGTGA  0.258
36. AGTCAAAGTTCCTCTAGGTAACGTAAGATATGCT  0.145
37. GCATATAGGTACTACAAGGTGAAAGTCCGATTGT  0.143
38. TCTGCTAGGTCAGTTGGTCGGCTAACGAGCTGCC  0.0498
39. TCTTGTAGATCAGCAGGATAAGAAAGCTGGCCAA  -0.113
40. GCTGCTAGCTCAGGTTGGTCAGCTAACGGGTACG  -0.71
